M1 PAM: potentiates human M1 receptor response to acetylcholine; CHO-K1 hM1, Fluo-8 calcium fluorescence, ACh EC20; 0% = ACh EC20, 100% = maximal ACh; P11229; activation, % at 3 µM; 0.088% of 360,000 active; in the data active means activation above about 19%, passing the limit was not always enough
Target sequence (P11229 whole entry, looked up): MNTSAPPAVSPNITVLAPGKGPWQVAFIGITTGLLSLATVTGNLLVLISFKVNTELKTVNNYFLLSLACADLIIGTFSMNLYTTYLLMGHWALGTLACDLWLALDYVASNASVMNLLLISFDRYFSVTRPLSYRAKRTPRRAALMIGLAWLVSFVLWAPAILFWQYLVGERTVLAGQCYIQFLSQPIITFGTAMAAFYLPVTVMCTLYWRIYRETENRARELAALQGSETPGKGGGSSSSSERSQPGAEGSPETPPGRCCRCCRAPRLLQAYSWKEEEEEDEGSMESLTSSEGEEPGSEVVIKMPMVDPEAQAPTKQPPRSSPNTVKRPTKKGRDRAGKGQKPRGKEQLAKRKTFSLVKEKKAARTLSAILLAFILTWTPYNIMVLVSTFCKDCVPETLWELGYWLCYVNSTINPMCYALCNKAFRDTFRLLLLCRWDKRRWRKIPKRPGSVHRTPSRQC
CHO-K1 Ca PAM: nonselective activator or artifact in parental CHO-K1 calcium assay; AID 602247; 0.02% of 360,000 active; activation, % at 3 µM; ATP EC20, Fluo-8 calcium fluorescence; 0% at ATP EC20, 100% at ATP max;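 active means activation above the run cutoff, the mean activation of all test compounds plus 3 SD, cut at about 40% in these data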;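 further: peak over basal fluorescence ratio in a 140 s read after ATP addition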
CHO-K1 Ca antag: counter-screen for M1 antagonists: effect in parental CHO-K1 cells | ATP-induced calcium, Fluo-8 fluorescence | inhibition, % at 3 µM | 0.6% of 360,000 active;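 active means inhibition above a per-plate cutoff, the plate's mean sample inhibition plus 3 SD, cut at about 24% in these data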;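 further: 0% = DMSO plus EC80 ATP and 100% = DMSO alone without ATP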
M1 ag parental: nonselective activator or artifact in parental CHO-K1 cells; Fluo-8 calcium fluorescence; scaled to maximal ATP response, vehicle zero; activation, % at 3 µM; 0.48% of 360,000 active; in the data active means activation above about 15%;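 further: untransfected CHO-K1 host cells lacking M1 receptor as counterscreen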
CHRM1 agonist: agonists of human M1 muscarinic receptor; P11229; CHO-K1 hM1, Fluo-8 calcium fluorescence, agonist mode; 0% DMSO, 100% acetylcholine EC100; activation, % at 3 µM; 0.33% of 360,000 active; AID 588814;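 active means activation above the run's mean compound activation plus 3 SD, cut at about 16% in these data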;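 further: peak over basal fluorescence ratio within a 140 s kinetic read after compound addition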
CHRM1 antagonist: blocks human M1 muscarinic receptor. inhibition, % at 3 µM. CHO-K1 hM1, Fluo-8 calcium fluorescence, ACh EC80 antagonist. 1.3% of 360,000 active;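 active means percent inhibition above its own plate's cutoff, namely the mean of that plate's compound wells plus 3 SD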;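 further: peak over basal fluorescence ratio during 140 s after agonist addition; 0% = ACh EC80 plus DMSO and 100% = DMSO alone without agonist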
Active calls of the source: *. The list is not random: actives were taken first. Their share in the collection is about 2.4%.

SMILES	M1 PAM	CHO-K1 Ca PAM	CHO-K1 Ca antag	M1 ag parental	CHRM1 agonist	CHRM1 antagonist
C=CCn1c(C)cc(C(=O)CSc2nc3ccccc3[nH]2)c1C	-27.3	-8.0	2.0	17.7*	0.9	38.5*
CCOC(=O)C(Cc1ccc(NC(C)=O)cc1)N1C(=O)c2ccccc2C1=O (stereo not given)	-11.5	6.9	-13.0	11.2	1.0	10.4
CSCC[C@H](NC(=O)c1ccc(Cl)c(S(=O)(=O)N2CCCC2)c1)c1nc2ccccc2[nH]1	-7.0	-6.4	-3.7	1.0	-6.8	-4.3
CCOC(=O)CN(Cc1sccc1C)C(=O)Nc1ccc(OC)cc1OC	-8.0	-14.1	25.0*	0.4	-3.9	3.9
Cc1c(P(=S)(c2ccccc2)c2ccccc2)[n+]2ccccc2n1CCc1ccccc1	-31.5	11.1	-8.6	0.6	-10.2	47.5*
Cc1ccc(SCCC(=O)Nc2cccc(N(C)S(C)(=O)=O)c2)cc1	8.9	-1.6	41.8*	25.0*	0.2	-3.3
CCCCN(C)C(=O)c1sc(=O)n(Cc2c(C)cccc2C)c1C	-4.8	18.1	-14.2	0.6	-11.8	-6.8
CNC(=S)N1CCN(c2ccc(Cl)c(Cl)c2)CC1	-10.6	-1.1	3.6	16.9*	-1.4	20.7
O=C1[C@@H]2Cc3c([nH]c4ccccc34)C(c3cccc([N+](=O)[O-])c3)N2C(=O)CN1CCCO (stereo not given in full)	7.2	-16.8	17.0	5.5	-5.3	-6.8
CCN(CC(=O)Nc1ccc(NC(C)=O)cc1)C(=O)c1c(C)nn(-c2ccc(F)cc2)c1Cl	-11.8	-9.7	-7.1	4.4	-2.7	29.7
CCN(CC)C(=O)c1cccc(-c2csc(C(C)(O)c3ccc(OC)cc3)n2)c1 (stereo not given)	-28.0	-12.2	13.8	10.7	6.1	46.4*
COc1ccc(-c2c[n+]3c(n2-c2ccccc2)CCCCC3)cc1	-1.4	16.1	-3.4	0.2	-10.9	6.6
COCCNc1nc(NCc2ccccc2OC)c2sccc2n1	-0.6	12.1	-13.6	7.2	-3.3	-5.0
CCC(C)C(NS(=O)(=O)c1ccc(C)cc1)C(=O)Oc1ccc2c3c(c(=O)oc2c1)CCC3 (stereo not given)	-8.4	48.9*	-26.6	3.9	-4.3	-18.7
COc1ccccc1C(=O)C1CCCN(C(=O)c2cccc(Cn3cccn3)c2)C1 (stereo not given)	4.6	6.9	-5.8	4.7	-2.5	-17.0
CC1CCC(C(C)C)C(OC(=O)Cn2c(-c3ccc(F)cc3)[n+](C)c3ccccc32)C1 (stereo not given)	-26.2	-9.3	22.8	0.9	-10.6	51.3*
Cc1ccc(S(=O)(=O)c2c(N)n(NC(=O)c3ccccc3C)c3nc4ccccc4nc23)cc1	2.9	18.9	-0.5	1.6	-4.8	-6.5
N/N=c1\sc2ccccc2n1-c1ccccc1	3.2	8.1	-6.3	0.3	-3.4	-21.4
CCOC(=O)c1cc(C#N)c(SC)nc1C	8.9	21.2	-14.4	0.8	-2.7	-13.1
CC(C)NC(=O)N(C)C[C@@H]1Oc2c(NC(=O)C3CCOCC3)cccc2C(=O)N([C@@H](C)CO)C[C@H]1C	-3.5	-3.5	0.6	-0.2	-3.4	-4.4
Cc1ccc(C)c(OCCC(=O)OCC(=O)NCCNC(=O)COC(=O)CCOc2cc(C)ccc2C)c1	-17.7	-15.9	26.6*	14.8	3.0	47.2*
COc1ccc(CCC(=O)OCC(=O)NCc2ccc(OC)c(OC)c2)cc1OC	4.8	10.5	-8.0	1.1	-1.7	-5.3
Cc1cc(C)c(C#N)c(SCc2nnc(-c3ccccc3)o2)n1	-18.8	-16.8	25.1*	0.7	-7.5	23.6*
CC(C)c1ccc(N2C(=O)CSC23C(=O)N2CCCc4cccc3c42)cc1 (stereo not given)	-20.7	20.6	-5.1	0.6	-8.4	98.4*
CC12CCC(=O)N1C(C(=O)Nc1cc(C(F)(F)F)ccc1N1CCCCC1)CS2 (stereo not given)	7.2	-6.3	-4.4	-0.5	-5.4	-15.8
CCOC(=O)C1C(=O)CC(C)(O)C(C(=O)OCC)C1c1ccc(N(CC)CC)cc1 (stereo not given)	9.0	9.2	-1.1	0.5	-4.3	-28.6
